This is an account of results in PubChem BioAssay (NCATS).

Test [1] is described as follows: qHTS to identify inhibitors of the type 1 interferon - major histocompatibility complex class I in skeletal muscle: primary screen against the NCATS Pharmaceutical Collection (AID 1347407).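 Note: luminescence of HiBiT knocked into endogenous HLA-B as interferon-induced MHC class I level.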 Note: potency is the fitted concentration of half-maximal effect. In outline:
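Luminescence from HiBiT-tagged endogenous HLA-B*08:01 served as the read-out of IFN-beta-induced MHC class I in CRISPR-engineered C25cl48 myoblasts. Cells received 4 ng/ml IFN-beta plus compound (high final 46 uM, […]) for 24 h.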

Test [2] deals with Protein phosphatase 1D (Homo sapiens) (UniProt O15297). The experiment in a line: RapidFire Mass Spectrometry qHTS Assay for Modulators of WT P53-Induced Phosphatase 1 (WIP1) (AID 1347424). Note: series mostly up to about 63 µM. The essentials:
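RapidFire MS readout of dephosphorylated VEPPL-S-QETFS product, with 1 uM isotope-labelled peptide standard. Reaction: 10 nM WIP1, 2 uM phosphopeptide substrate, 5 min, room temperature, after 1 h compound preincubation; stopped with 0.5% formic acid.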
A general note: Quantitative high-throughput screening tests each substance at several concentrations.

Test [3] shares this target. In words: Rhodamine-PBP qHTS Assay for Modulators of WT P53-Induced Phosphatase 1 (WIP1) (AID 1347425). In outline:
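The read-out is the change in Rhodamine-PBP fluorescence (f1 - f0, ex 525/em 598 nm) as Pi is released, read each minute for 11 min. Final reaction: 5 nM WIP1, 10 uM phosphopeptide VEPPL-pS-QETFS, 10 uM Rh-PBP, 50 mM Tris-HCl pH 7.5, 30 mM MgCl2. Compound was preincubated with enzyme for 1 hour at room temperature.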

Test [4] is described as follows: Primary qHTS for inhibitors of La Crosse Virus (LACV) - induced cell death in SH-SY5Y cells (AID 1508616).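 Note: top concentration of the series differs between compounds; higher means more rescue of cells from virus-induced death.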 In outline:
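Rescue of virus-induced death was read as ATPLite luminescence after 6 days at 37C, scaled between DMSO wells with LACV and without virus. Cells were SH-SY5Y, 6000/well, infected at 0.01 MOI after compound addition.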

In test [5] the target is Calcium and integrin-binding protein 1 (Homo sapiens) (UniProt Q99828). In words: Primary qHTS for Identification of Calcium Integrin Binding Protein 1 (CIB1) Competitor (AID 1508620).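 Note: GST tagged CIB1 binding a fluorescein labelled alphaIIb integrin peptide tracer; top concentration of the series differs between compounds.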 The essentials:
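Fluorescence polarization competition: GST-tagged CIB1 (1 uM final) preincubated with compound 15 min at room temperature, then FITC-labelled alphaIIb peptide (100 nM final) added. After 15 min at room temperature, polarization read at Ex 480/Em 540.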

Records with an inconclusive call do not appear. Calls of active or inactive are those of the source. Calls come from the whole dose curve; as a rule, active = well fitted curve in the direction sought with a large enough effect; inconclusive = small, poorly fitted or top-dose-only effect, or another doubt; inactive = no such curve, though single readings can be large; an effect the other way counts as inactive or inconclusive. Where a SMILES comes first, the peptide text is derived from it.

Protein phosphatase 1D (Homo sapiens), sequence (O15297 whole entry, looked up): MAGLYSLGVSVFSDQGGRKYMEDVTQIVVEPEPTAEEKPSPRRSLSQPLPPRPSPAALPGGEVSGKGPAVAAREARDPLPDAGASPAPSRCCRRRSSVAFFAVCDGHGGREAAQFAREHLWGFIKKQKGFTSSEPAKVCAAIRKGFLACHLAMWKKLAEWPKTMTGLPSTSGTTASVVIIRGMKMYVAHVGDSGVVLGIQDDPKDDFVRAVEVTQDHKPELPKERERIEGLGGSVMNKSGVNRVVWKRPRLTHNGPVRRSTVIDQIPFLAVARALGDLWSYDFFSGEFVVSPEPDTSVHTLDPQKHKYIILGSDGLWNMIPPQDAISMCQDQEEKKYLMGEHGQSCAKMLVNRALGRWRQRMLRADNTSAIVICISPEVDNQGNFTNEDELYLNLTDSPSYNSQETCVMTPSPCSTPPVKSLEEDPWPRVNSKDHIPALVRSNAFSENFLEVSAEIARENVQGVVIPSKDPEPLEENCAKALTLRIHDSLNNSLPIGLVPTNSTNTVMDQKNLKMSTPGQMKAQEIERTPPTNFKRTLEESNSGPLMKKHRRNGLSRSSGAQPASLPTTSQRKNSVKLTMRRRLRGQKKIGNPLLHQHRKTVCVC
Calcium and integrin-binding protein 1 (Homo sapiens), sequence (Q99828 whole entry, looked up): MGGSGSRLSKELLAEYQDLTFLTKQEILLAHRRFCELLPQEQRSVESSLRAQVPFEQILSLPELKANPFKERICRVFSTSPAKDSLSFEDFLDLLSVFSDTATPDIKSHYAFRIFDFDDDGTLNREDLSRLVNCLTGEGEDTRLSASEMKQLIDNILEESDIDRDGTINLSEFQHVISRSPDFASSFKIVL

For `CC(C)=CCC/C(C)=C/CC/C(C)=C/CCC(=O)OC/C=C(\C)CCC=C(C)C`, the Potency entry in test [1], in test [2] and in test [5] was “inactive” throughout. Besides, the outcome in test [3] and in test [4] was inactive.
Regarding `Cc1c(C)c2c(c(C)c1OC(=O)CCC(=O)OCCO)CC[C@@](C)(CCC[C@H](C)CCC[C@H](C)CCCC(C)C)O2`, the Potency result in test [1] and in test [2] was “inactive” in each case. Further, the compound was called inactive in test [3] and in test [4].
As for `O=C(O)c1[nH]n(-c2ccc(S(=O)(=O)O)cc2)c(=O)c1N=Nc1ccc(S(=O)(=O)O)cc1`, the Potency result in test [1], in test [2] and in test [5] was “inactive” each time. Also, the compound was classed as inactive in test [3] and in test [4].
With `Cc1ccc(Cl)c(OCC(O)CNC(C)(C)C)c1` (stereo not drawn), the Potency result in test [1], in test [2] and in test [5] was “inactive” throughout. Further, the compound was called inactive in test [3] and in test [4].
As for `O=C(Oc1ccccc1)c1ccccc1O`, the Potency entry in test [1], in test [2] and in test [5] was “inactive” throughout. The compound was called inactive in test [3] and in test [4].
`C[C@@]12CCC[C@H]1[C@@H]1CC[C@H]3C[C@@H](O)CC[C@]3(C)[C@H]1CC2`: the Potency entry in test [1], in test [2] and in test [5] was “inactive” in each case. The call in test [3] and in test [4] was inactive.
With `CC(C)=CCNc1ncnc2c1ncn2[C@@H]1O[C@H](CO)[C@@H](O)[C@H]1O`, the Potency in test [1] is 7.45 µM (active). The Potency entry in test [2] and in test [5] was “inactive” each time. The compound was called inactive in test [3] and in test [4].
For the compound `C[C@@H]1C[C@H]2[C@@H]3CCC4=CC(=O)C=C[C@]4(C)[C@@]3(F)[C@@H](O)C[C@]2(C)[C@@]1(O)C(=O)COC(=O)c1ccncc1`, the Potency result in test [1], in test [2] and in test [5] was “inactive” each time. The result in test [3] and in test [4] was inactive.
Take `Oc1ccccc1`: the Potency result in test [1] and in test [2] was “inactive” throughout. The compound was called inactive in test [3] and in test [4].
Consider `CC(CC(C#N)(c1ccccc1)C(C)C)N(C)C` (stereo not drawn), for which the Potency entry in test [1], in test [2] and in test [5] was “inactive” in each case. The compound was classed as inactive in test [3] and in test [4].
As to `CC(=O)N[C@@H](CO)C(=O)N[C@@H](CC(=O)O)C(=O)N[C@@H](CCCCN)C(=O)N1CCC[C@H]1C(=O)O` (Ac-SDKP-OH), the Potency result in test [1], in test [2] and in test [5] was “inactive” in each case. Further, the compound was classed as inactive in test [3] and in test [4].
Regarding `O=c1[nH]c(=O)n([C@H]2O[C@H](CO)[C@@H](O)[C@@H]2O)cc1/C=C\Br`, the Potency result in test [1], in test [2] and in test [5] was “inactive” in each case. Also, the compound was called inactive in test [3] and in test [4].
In the case of `C1=CC2C3C=CC(C3)C2C1` (stereo not drawn), the Potency entry in test [1], in test [2] and in test [5] was “inactive” in each case. Besides, the result in test [3] and in test [4] was inactive.
In the case of `Cc1ccccc1N1CCN(CCc2nnc3n2CCCC3)CC1`, the Potency result in test [1], in test [2] and in test [5] was “inactive” each time. Also, the compound was classed as inactive in test [3] and in test [4].
With `O=C1CC2(CCCC2)CC(=O)N1`, the Potency result in test [1], in test [2] and in test [5] was “inactive” throughout. Moreover, the compound was called inactive in test [3] and in test [4].
For `COc1ccc(/C(C)=C/C(=O)O)c(OC)c1`, the Potency result in test [1], in test [2] and in test [5] was “inactive” throughout. The compound was classed as inactive in test [3] and in test [4].
Regarding `CCCCC/C=C\C/C=C\CCCCCCCC(=O)NC(C)c1ccccc1` (stereo not drawn), the Potency entry in test [1], in test [2] and in test [5] was “inactive” in each case. Moreover, the result in test [3] and in test [4] was inactive.
As to `c1ccc(C(O[C@H]2CCCN(CCc3ccc4c(c3)OCO4)C2)c2ccccc2)cc1`, the Potency result in test [1], in test [2] and in test [5] was “inactive” each time. Besides, the outcome in test [3] and in test [4] was inactive.
Regarding `Cc1c(N)cccc1C(F)(F)F`, the Potency entry in test [1], in test [2] and in test [5] was “inactive” each time. Besides, the compound was called inactive in test [3] and in test [4].
Regarding `CC(=O)OCC(=O)[C@@]1(O)[C@H](OC(C)=O)C[C@H]2[C@@H]3CCC4=CC(=O)C=C[C@]4(C)[C@@]3(F)[C@@H](O)C[C@@]21C`, the Potency entry in test [1], in test [2] and in test [5] was “inactive” throughout. Further, the result in test [3] and in test [4] was inactive.
